From the supplement of paper PMC11732987, “Enantioselective OTUD7B fragment discovery through chemoproteomics screening and high-throughput optimisation” (Communications Chemistry, 2025)

Key:
Assay in all cases: log2 ratio of Biotin-Ahx-Ub-VS probe labelling (fragment/DMSO); higher = less target engagement (more negative = stronger competition), active = hit call of the paper (q ≤ 0.05, log2 ratio ≤ -1)
Conditions in all cases: compound concentration: 200 uM; treatment time: 3 h
OTUD6B = target: T1, OTUD6B (UniProt Q8N6M0)
T1 sequence (whole entry): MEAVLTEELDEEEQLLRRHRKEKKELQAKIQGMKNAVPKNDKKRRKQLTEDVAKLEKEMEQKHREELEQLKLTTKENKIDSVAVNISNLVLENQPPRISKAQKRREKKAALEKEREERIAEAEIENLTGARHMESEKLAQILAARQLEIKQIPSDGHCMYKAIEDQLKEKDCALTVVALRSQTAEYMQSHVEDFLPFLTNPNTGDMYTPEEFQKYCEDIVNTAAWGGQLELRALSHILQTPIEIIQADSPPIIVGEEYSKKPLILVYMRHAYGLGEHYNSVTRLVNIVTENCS
Method in brief: (§1)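 Fragment (200 µM) or vehicle was incubated for 3 h with triplicate HEK293T lysate samples of 495 µg, which were then treated with Biotin-Ahx-Ub-VS at 0.5 µM final for 1 h. Labelled DUBs were enriched on NeutrAvidin, digested with LysC and trypsin, and analysed by diaPASEF LC-MS/MS. Values are average log2 fragment/vehicle ratios from an unpaired t-test on global-median-normalised Spectronaut label-free quantities, using proteins with ≥2 unique peptides.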

OTUD7B = target: T2, OTUD7B (UniProt Q6GQQ9)
T2 sequence (whole entry): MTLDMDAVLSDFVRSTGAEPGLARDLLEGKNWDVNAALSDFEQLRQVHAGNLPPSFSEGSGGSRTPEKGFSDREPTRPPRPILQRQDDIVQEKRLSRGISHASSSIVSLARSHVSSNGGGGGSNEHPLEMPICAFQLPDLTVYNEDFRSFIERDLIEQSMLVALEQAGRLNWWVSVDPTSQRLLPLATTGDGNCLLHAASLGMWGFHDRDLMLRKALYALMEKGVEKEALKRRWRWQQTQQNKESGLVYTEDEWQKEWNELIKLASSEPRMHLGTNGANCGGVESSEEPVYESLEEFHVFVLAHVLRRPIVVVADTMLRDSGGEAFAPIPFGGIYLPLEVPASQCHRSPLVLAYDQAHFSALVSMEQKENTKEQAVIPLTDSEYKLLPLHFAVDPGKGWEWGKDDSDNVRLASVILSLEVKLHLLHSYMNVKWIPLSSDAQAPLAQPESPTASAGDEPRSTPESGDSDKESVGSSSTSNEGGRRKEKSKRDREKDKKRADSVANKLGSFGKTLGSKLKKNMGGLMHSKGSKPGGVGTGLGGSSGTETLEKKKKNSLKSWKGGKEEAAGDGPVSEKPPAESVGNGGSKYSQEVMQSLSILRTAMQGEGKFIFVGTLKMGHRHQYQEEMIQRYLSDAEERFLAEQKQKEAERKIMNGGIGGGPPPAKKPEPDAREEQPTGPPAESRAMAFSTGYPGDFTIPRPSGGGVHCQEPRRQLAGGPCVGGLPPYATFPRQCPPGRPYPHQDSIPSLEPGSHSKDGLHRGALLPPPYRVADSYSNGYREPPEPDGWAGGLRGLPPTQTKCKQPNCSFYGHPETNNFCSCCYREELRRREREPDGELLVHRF
Method in brief: as §1

PRPF8 = PRPF8 (UniProt Q6P2Q9)
Method in brief: as §1

PSMD7 = target: T3, PSMD7 (UniProt P51665)
T3 sequence (whole entry): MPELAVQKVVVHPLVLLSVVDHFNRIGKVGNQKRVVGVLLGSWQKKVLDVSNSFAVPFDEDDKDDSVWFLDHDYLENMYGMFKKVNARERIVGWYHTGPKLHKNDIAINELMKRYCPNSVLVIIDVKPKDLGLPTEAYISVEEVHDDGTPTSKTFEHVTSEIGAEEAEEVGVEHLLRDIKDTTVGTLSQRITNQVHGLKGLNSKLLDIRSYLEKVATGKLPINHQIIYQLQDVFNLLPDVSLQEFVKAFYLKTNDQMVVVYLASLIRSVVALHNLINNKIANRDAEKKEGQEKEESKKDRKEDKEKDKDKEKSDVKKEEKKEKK
Method in brief: as §1

UCHL1 = UCHL1 (UniProt P09936)
Method in brief: as §1

UCHL3 = target: T4, UCHL3 (UniProt P15374)
T4 sequence (whole entry): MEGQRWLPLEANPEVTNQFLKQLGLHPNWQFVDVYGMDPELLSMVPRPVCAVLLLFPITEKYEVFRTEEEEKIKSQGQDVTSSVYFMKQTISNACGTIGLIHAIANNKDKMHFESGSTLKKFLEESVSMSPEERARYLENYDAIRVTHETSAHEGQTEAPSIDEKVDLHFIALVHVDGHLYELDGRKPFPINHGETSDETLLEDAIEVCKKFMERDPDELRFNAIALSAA
Method in brief: as §1

UCHL5 = target: T5, UCHL5 (UniProt Q9Y5K5)
T5 sequence (whole entry): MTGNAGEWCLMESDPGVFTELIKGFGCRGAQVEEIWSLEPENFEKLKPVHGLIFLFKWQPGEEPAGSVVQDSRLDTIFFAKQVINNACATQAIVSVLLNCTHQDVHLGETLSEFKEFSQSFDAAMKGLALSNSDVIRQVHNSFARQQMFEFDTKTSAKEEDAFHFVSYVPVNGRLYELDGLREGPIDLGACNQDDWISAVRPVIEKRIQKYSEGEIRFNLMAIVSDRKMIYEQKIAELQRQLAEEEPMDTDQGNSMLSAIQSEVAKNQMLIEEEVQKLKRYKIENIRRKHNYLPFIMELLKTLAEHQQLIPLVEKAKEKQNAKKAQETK
Method in brief: as §1

USP10 = USP10 (UniProt Q14694)
Method in brief: as §1

USP15 = target: T6, USP15 (UniProt Q9Y4E8)
T6 sequence (whole entry): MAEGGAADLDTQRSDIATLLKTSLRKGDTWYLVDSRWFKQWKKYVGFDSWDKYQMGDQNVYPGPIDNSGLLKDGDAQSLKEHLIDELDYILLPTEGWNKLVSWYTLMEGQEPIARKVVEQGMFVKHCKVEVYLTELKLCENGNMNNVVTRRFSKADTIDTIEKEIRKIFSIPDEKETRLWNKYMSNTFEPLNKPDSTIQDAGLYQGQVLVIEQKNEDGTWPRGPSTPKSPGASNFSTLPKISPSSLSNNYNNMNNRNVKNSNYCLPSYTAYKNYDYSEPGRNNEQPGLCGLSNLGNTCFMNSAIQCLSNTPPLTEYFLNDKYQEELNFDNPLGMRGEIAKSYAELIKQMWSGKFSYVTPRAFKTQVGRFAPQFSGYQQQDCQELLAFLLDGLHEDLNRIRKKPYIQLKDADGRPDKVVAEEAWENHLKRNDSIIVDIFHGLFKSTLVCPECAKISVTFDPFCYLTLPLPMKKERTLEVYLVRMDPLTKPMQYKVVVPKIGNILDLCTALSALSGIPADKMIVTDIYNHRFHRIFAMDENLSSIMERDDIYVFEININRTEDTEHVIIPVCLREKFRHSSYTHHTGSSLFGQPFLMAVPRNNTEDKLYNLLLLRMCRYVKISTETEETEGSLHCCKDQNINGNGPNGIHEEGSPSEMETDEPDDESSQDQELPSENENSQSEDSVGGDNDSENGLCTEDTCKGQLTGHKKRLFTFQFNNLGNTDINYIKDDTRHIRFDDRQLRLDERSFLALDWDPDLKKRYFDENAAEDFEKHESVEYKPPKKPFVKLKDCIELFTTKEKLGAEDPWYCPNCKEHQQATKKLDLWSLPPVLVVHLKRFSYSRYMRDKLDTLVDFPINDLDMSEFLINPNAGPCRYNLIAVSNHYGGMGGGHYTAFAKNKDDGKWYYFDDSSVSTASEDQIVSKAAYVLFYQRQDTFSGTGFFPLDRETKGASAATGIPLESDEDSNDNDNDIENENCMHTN
Method in brief: as §1

USP16 = USP16 (UniProt Q9Y5T5)
Method in brief: as §1

Measured: log2 ratio of Biotin-Ahx-Ub-VS probe labelling

Chain of USP16 (Q9Y5T5 whole entry, looked up): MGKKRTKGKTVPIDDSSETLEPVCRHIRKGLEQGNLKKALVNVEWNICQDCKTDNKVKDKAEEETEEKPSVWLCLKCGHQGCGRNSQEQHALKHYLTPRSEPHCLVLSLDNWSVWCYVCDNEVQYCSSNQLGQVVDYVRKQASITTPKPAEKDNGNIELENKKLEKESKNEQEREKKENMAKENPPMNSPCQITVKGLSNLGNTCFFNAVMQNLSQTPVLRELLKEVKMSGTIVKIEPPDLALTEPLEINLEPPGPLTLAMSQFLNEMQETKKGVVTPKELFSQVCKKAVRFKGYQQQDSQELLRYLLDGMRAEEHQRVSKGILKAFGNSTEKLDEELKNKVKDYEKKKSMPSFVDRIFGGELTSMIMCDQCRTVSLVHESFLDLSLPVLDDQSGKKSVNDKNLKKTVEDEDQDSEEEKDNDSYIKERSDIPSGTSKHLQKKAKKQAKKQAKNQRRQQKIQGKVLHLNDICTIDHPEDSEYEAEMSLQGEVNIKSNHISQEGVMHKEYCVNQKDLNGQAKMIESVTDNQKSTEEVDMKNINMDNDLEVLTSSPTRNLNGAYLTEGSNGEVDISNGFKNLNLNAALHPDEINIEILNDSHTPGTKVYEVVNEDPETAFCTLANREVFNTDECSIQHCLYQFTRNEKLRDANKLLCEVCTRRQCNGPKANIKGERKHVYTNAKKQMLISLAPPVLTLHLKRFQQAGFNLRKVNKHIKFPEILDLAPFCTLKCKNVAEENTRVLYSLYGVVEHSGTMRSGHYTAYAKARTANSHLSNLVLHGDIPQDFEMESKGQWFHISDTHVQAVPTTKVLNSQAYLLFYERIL
Chain of USP10 (Q14694 whole entry): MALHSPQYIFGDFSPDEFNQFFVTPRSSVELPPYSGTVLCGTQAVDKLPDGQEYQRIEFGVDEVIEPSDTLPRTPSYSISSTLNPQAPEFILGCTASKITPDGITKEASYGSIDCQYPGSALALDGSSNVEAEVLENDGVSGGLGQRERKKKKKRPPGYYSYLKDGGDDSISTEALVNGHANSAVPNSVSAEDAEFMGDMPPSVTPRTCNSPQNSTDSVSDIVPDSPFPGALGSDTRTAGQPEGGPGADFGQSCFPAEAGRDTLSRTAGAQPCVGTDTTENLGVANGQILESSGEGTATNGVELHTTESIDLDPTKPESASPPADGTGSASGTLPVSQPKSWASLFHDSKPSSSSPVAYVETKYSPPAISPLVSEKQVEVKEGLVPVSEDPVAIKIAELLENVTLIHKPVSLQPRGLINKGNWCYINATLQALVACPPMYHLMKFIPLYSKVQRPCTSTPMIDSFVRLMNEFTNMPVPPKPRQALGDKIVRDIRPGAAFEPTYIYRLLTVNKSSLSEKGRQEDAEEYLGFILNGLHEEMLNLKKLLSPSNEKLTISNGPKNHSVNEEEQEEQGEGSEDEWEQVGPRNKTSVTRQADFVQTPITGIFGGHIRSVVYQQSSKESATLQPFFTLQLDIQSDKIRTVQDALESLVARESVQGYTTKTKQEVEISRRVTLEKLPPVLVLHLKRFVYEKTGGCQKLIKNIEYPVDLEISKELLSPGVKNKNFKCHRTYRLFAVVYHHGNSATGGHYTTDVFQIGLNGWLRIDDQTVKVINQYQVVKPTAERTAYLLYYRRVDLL
Chain of UCHL1 (P09936 whole entry, looked up): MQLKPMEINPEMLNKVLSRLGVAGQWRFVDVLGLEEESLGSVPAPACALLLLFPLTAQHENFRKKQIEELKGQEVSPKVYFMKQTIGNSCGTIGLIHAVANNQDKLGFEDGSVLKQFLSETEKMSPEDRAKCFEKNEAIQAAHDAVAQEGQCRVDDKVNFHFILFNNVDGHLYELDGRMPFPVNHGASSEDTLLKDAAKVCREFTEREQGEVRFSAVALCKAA

O=C(CCl)N1CCC[C@@H]1c1ccon1
inactive: OTUD6B -0.245 | OTUD7B -0.356 | PRPF8 0.0558 | PSMD7 -0.283 | UCHL3 0.0429 | UCHL5 -0.401 | USP10 -0.0611 | USP15 -0.228 | USP16 -0.0988
active: UCHL1 -1.49
